The supplement of paper PMC9262897, “Low-cost anti-mycobacterial drug discovery using engineered E. coli” (Nature Communications, 2022)
Counter-ions that a name gives are not always drawn. ± gives the standard deviation of the averaged measurements.

Tests used:
Experiment in all cases: growth (OD600 after 10 h); higher = more growth (less inhibition)
[1] = test system: E. coli TESEC Alr+ wild-type control; details: compound 0.1 mM; raw OD600 reference: median of DMSO wells 0.241, cell-free background 0.041
Experimental: (§1)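 TESEC Mtb Alr E. coli, or the Alr+ wild-type control, in 384-well plates with Prestwick library compounds at 0.1 mM and 1% DMSO, across arabinose induction levels of 1E3 to 1E7 nM. Growth is read as OD600 after 10 h at 37 °C in triplicate biological replicates.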

E. coli TESEC Mtb Alr [2] = details: compound 0.1 mM
Experimental: as §1

E. coli TESEC Mtb Asd = details: compound 0.1 mM
Experimental: (§2)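 TESEC E. coli strains in which the native enzyme is deleted and replaced by arabinose-inducible Mtb Asd, DapB, CysH or TrpD, each grown in its selective medium. Strains were screened against the Prestwick library at 0.1 mM and 1% DMSO in 384-well format at low and high arabinose induction. Growth is read as OD600 after 10 h in triplicate.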

E. coli TESEC Mtb DapB = details: compound 0.1 mM
Experimental: as §2

[3] = test system: E. coli TESEC Alr+ wild-type control; details: compound 0.1 mM; raw OD600 reference: median of DMSO wells 0.49, cell-free background 0.052
Experimental: (§3)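 TESEC Mtb Alr E. coli (ΔaraC ΔtolC ΔentC Δalr ΔdadX, arabinose-inducible Mtb Alr) or the Alr+ wild-type control strain, grown in defined M9-fructose medium without D-alanine in 96-well plates with Prestwick library compounds at 0.1 mM and 1% DMSO. Low Alr induction is 0.1 µM arabinose and high induction is 10 mM arabinose.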

E. coli TESEC Mtb Alr [4] = details: compound 0.1 mM; remark: listed apart in the source
Experimental: as §3

[5] = arabinose 1000 nM, raw OD600 reference: median of DMSO wells 0.294, cell-free background 0.041
[6] = arabinose 10000 nM, raw OD600 reference: median of DMSO wells 0.264, cell-free background 0.041
[7] = arabinose 100000 nM, raw OD600 reference: median of DMSO wells 0.201, cell-free background 0.041
[8] = arabinose 1000000 nM, raw OD600 reference: median of DMSO wells 0.193, cell-free background 0.041
[9] = arabinose 10000000 nM, raw OD600 reference: median of DMSO wells 0.146, cell-free background 0.041
[10] = arabinose induction (level): High, raw OD600 reference: median of DMSO wells 0.331, cell-free background 0.041
[11] = arabinose induction (level): Low, raw OD600 reference: median of DMSO wells 0.417, cell-free background 0.041
[12] = arabinose induction (level): High, raw OD600 reference: median of DMSO wells […], cell-free background 0.041
[13] = arabinose induction (level): Low, raw OD600 reference: median of DMSO wells 0.227, cell-free background 0.041
[14] = arabinose 100 nM, raw OD600 reference: median of DMSO wells 0.413, cell-free background 0.052
[15] = arabinose 10000000 nM, raw OD600 reference: median of DMSO wells […], cell-free background 0.052

Row | Structure (SMILES) | growth [1] | growth (E. coli TESEC Mtb Alr [2]; [5]) | growth (E. coli TESEC Mtb Alr [2]; [6]) | growth (E. coli TESEC Mtb Alr [2]; [7]) | growth (E. coli TESEC Mtb Alr [2]; [8]) | growth (E. coli TESEC Mtb Alr [2]; [9]) | growth (E. coli TESEC Mtb Asd; [10]) | growth (E. coli TESEC Mtb Asd; [11]) | growth (E. coli TESEC Mtb DapB; [12]) | growth (E. coli TESEC Mtb DapB; [13]) | growth [3] | growth (E. coli TESEC Mtb Alr [4]; [14]) | growth (E. coli TESEC Mtb Alr [4]; [15])
1 | Cn1cnc([N+](=O)[O-])c1Sc1ncnc2[nH]cnc12 [Azathioprine] | 0.126 ± 0.017 | 0.0771 ± 0.0059 | 0.0744 ± 0.0045 | 0.0829 ± 0.005 | 0.0691 ± 0.0013 | 0.0849 ± 0.0021 | 0.347 ± 0.045 | 0.261 ± 0.043 | 0.202 ± 0.016 | 0.226 ± 0.019 | 0.27 ± 0.0092 | 0.312 ± 0.029 | 0.175 ± 0.0061
2 | Oc1c(Cl)cc(Cl)c2cccnc12 [Chloroxine] | 0.044 ± 0.00076 | 0.0429 ± 0.00083 | 0.0409 ± 0.00069 | 0.0435 ± 0.00076 | 0.0415 ± 0.00061 | 0.0495 ± 0.00057 | 0.0595 ± 0.0028 | 0.154 ± 0.05 | 0.0813 ± 0.015 | 0.117 ± 0.069 | 0.0623 ± 0.0012 | 0.0554 ± 0.0075 | 0.0726 ± 0.013
3 | CC1(C)O[C@@H]2[C@@H](CO[C@@]3(COS(N)(=O)=O)OC(C)(C)O[C@@H]23)O1 [Topiramate] | 0.234 ± 0.0043 | 0.291 ± 0.0074 | 0.2714 ± 0.0027 | 0.18 ± 0.018 | 0.204 ± 0.0062 | 0.136 ± 0.0016 | 0.243 ± 0.055 | 0.295 ± 0.057 | 0.19 ± 0.01 | 0.203 ± 0.022 | 0.541 ± 0.075 | 0.4226 ± 0.0021 | 0.302 ± 0.0096
4 | CCN(CC)CCCC(C)Nc1c2ccc(Cl)cc2nc2ccc(OC)cc12 (configuration not stated) [Quinacrine dihydrochloride hydrate] | 0.0702 ± 0.00072 | 0.0775 ± 0.016 | 0.0444 ± 0.00085 | 0.104 ± 0.0031 | 0.04497 ± 0.00023 | 0.1 ± 0.0037 | 0.0701 ± 0.0057 | 0.0679 ± 0.006 | 0.156 ± 0.022 | 0.0986 ± 0.073 | 0.125 ± 0.049 | 0.421 ± 0.0083 | 0.222 ± 0.025
5 | CCCCC(C)(O)C/C=C/[C@H]1[C@H](O)CC(=O)[C@@H]1CCCCCCC(=O)OC (mixture of isomers) [Misoprostol] | 0.323 ± 0.014 | 0.3803 ± 0.0025 | 0.278 ± 0.0043 | 0.474 ± 0.013 | 0.193 ± 0.009 | 0.22 ± 0.013 | 0.35 ± 0.071 | 0.44 ± 0.022 | 0.332 ± 0.034 | 0.311 ± 0.044 | 0.518 ± 0.094 | 0.432 ± 0.0064 | 0.378 ± 0.013
6 | c1coc(CNc2ncnc3nc[nH]c23)c1 [6-Furfurylaminopurine] | 0.252 ± 0.0041 | 0.29 ± 0.014 | 0.252 ± 0.0053 | 0.209 ± 0.027 | 0.181 ± 0.0069 | 0.138 ± 0.0046 | 0.341 ± 0.068 | 0.43 ± 0.043 | 0.209 ± 0.011 | 0.221 ± 0.024 | 0.44 ± 0.022 | 0.405 ± 0.0075 | 0.365 ± 0.0057
7 | COc1c(N2C[C@@H]3CCCN[C@@H]3C2)c(F)cc2c(=O)c(C(=O)O)cn(C3CC3)c12 [Moxifloxacin] | 0.04227 ± 0.00025 | 0.04077 ± 0.00035 | 0.0401 ± 0.0003 | 0.0415 ± 0.0005 | 0.04013 ± 0.00012 | 0.0446 ± 0.0054 | 0.0511 ± 0.0029 | 0.052 ± 0.0016 | 0.04903 ± 0.00038 | 0.04933 ± 0.00035 | 0.0539 ± 0.0014 | 0.05287 ± 0.00031 | 0.0516 ± 0.0013
8 | C=C1/C(=C\C=C2/CCC[C@]3(C)[C@@H]([C@H](C)CCCC(C)C)CC[C@@H]23)C[C@@H](O)C[C@@H]1O [Alfacalcidol] | 0.0884 ± 0.006 | 0.0977 ± 0.004 | 0.051 ± 0.0012 | 0.143 ± 0.018 | 0.065 ± 0.0018 | 0.121 ± 0.002 | 0.219 ± 0.033 | 0.301 ± 0.066 | 0.234 ± 0.012 | 0.226 ± 0.018 | 0.146 ± 0.0019 | 0.4206 ± 0.0018 | 0.149 ± 0.023
9 | N=C(N)NS(=O)(=O)c1ccc(N)cc1 [Sulfaguanidine] | 0.249 ± 0.013 | 0.292 ± 0.029 | 0.26 ± 0.0047 | 0.227 ± 0.027 | 0.173 ± 0.0041 | 0.143 ± 0.0034 | 0.38 ± 0.028 | 0.383 ± 0.021 | 0.203 ± 0.0078 | 0.249 ± 0.032 | 0.431 ± 0.022 | 0.41 ± 0.016 | 0.383 ± 0.022
10 | CC(=O)OCC(CCn1cnc2cnc(N)nc21)COC(C)=O [Famciclovir] | 0.23 ± 0.005 | 0.288 ± 0.0069 | 0.269 ± 0.0058 | 0.184 ± 0.031 | 0.21 ± 0.021 | 0.14 ± 0.0045 | 0.284 ± 0.048 | 0.386 ± 0.039 | 0.179 ± 0.0051 | 0.199 ± 0.031 | 0.56 ± 0.17 | 0.4163 ± 0.0038 | 0.346 ± 0.0062
11 | COC(=O)[C@H](c1ccccc1Cl)N1CCc2sccc2C1 [Clopidogrel] | 0.0938 ± 0.0032 | 0.0873 ± 0.0047 | 0.0411 ± 0.0013 | 0.0991 ± 0.004 | 0.0439 ± 0.00078 | 0.0663 ± 0.00069 | 0.158 ± 0.014 | 0.128 ± 0.0029 | 0.153 ± 0.015 | 0.159 ± 0.012 | 0.3176 ± 0.0024 | 0.38 ± 0.016 | 0.0754 ± 0.014
12 | NC[C@H]1O[C@H](O[C@H]2[C@H](O)[C@@H](O[C@H]3O[C@H](CO)[C@@H](O)[C@H](N)[C@H]3O)[C@H](N)C[C@@H]2N)[C@H](N)C[C@@H]1O [Tobramycin] | 0.0408 ± 0.00049 | 0.0407 ± 0.00085 | 0.03917 ± 0.00021 | 0.0411 ± 0.00055 | 0.03913 ± 0.00031 | 0.04083 ± 5.8e-05 | 0.0498 ± 0.00085 | 0.0468 ± 0.0021 | 0.04757 ± 0.0004 | 0.0491 ± 0.0037 | 0.04933 ± 0.00049 | 0.0513 ± 0.0001 | 0.0502 ± 0.001
13 | CNC(=C[N+](=O)[O-])NCCSCc1csc(CN(C)C)n1 [Nizatidine] | 0.241 ± 0.0083 | 0.301 ± 0.018 | 0.274 ± 0.0044 | 0.21 ± 0.015 | 0.189 ± 0.0052 | 0.14 ± 0.0024 | 0.368 ± 0.033 | 0.438 ± 0.012 | 0.205 ± 0.019 | 0.228 ± 0.025 | 0.561 ± 0.066 | 0.408 ± 0.015 | 0.342 ± 0.01
14 | CC(C)(C)NCC(O)COc1cccc2c1CC(O)C(O)C2 (configuration not stated) [Nadolol] | 0.254 ± 0.016 | 0.303 ± 0.014 | 0.267 ± 0.0029 | 0.192 ± 0.025 | 0.2 ± 0.0078 | 0.137 ± 0.0026 | 0.336 ± 0.067 | 0.442 ± 0.0083 | 0.201 ± 0.02 | 0.259 ± 0.018 | 0.493 ± 0.12 | 0.408 ± 0.011 | 0.384 ± 0.015
